Only some compounds are listed: those with a hit (about 1.9% of all), similar ones and a draw of the others.
MsrA inhibitor = inhibits bovine methionine sulfoxide reductase A | purified bovine MsrA, absorbance read-out | inhibition, % at 15.5 µM | 0.75% of 360,000 active; in the data active = inhibition above about 4.5%;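 also: 0% = vehicle wells with enzyme and 100% = reference inhibitor wells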
PLC-gamma1 inh = inhibitors of human phospholipase C gamma1 | P19174 | purified PLC-gamma1, fluorogenic substrate, fluorescence | inhibition, % at 12.2 µM | 0.84% of 370,000 active | AID 720700; in the data active = inhibition above about 9.5%
PLC-beta3 inh = blocks human PLC-beta3 enzyme activity | Q01970 | Purified PLC-beta3, fluorogenic substrate, fluorescence | inhibition, % at 12.2 µM | 0.18% of 370,000 active | AID 720704; in the data active = inhibition above about 11%;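 also: 0% = median of compound wells on plate and 100% = full blocker control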
bovine MsrA act = bovine methionine sulfoxide reductase A activation | purified bovine MsrA, absorbance read-out | activation, % at 10.6 µM | 0.3% of 360,000 active | AID 602163; in the data active = activation above about 7.5%;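 also: 0% = vehicle and 100% = reference activator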
* marks the source's active call; other numbers are inactive results; i = inactive; nt = no result given.

SMILES	MsrA inhibitor	PLC-gamma1 inh	PLC-beta3 inh	bovine MsrA act
O=C(O)c1ccccc1Nc1cc(Cl)c2nonc2c1[N+](=O)[O-]	4	-1	-1	-6
Cc1ccc(NC(=O)CN2C(=O)NC(C)(C3CC3)C2=O)c(C)c1 (stereo unspecified)	-2	-1	-2	-3
COc1cccc(N=CC2=C(O)CCCC2=O)c1	3	-11	-10	-4
COCCn1c(SCC(=O)Nc2ccccc2)nc2c1c(=O)[nH]c(=O)n2C	0	9.8*	2	-1
COc1cccc(NC(=O)C(C)N2C(=O)c3ccccc3C2=O)c1 (stereo unspecified)	2	1	-3	1
CC(=O)c1c(C)[nH]c(C(=O)OCC(=O)Nc2cc(Cl)ccc2[N+](=O)[O-])c1C	1	11*	10	-4
CCOC(=O)N1CCC(Nc2c(Nc3cccc(CC)c3)c(=O)c2=O)CC1	4.6*	-33	-50	-3
Cc1cc(-n2c(C)cc(C(=O)CSc3ncnc4ccccc34)c2C)no1	1	-26	-30	-13
Cc1cccc(NC(=O)CSc2nnc(-c3ccco3)c(-c3ccco3)n2)c1	4.9*	-13	-21	-10
C/C(=N/Nc1ccccc1[N+](=O)[O-])c1ccc([N+](=O)[O-])cc1	0	1	-4	-3
C=CC[C@@H](CC(=O)N[C@H](CO)Cc1ccccc1)C(=O)N[C@H](COC(=O)[C@H](CC=C)CC(=O)OC(C)(C)C)Cc1c[nH]c2ccccc12	0	10*	4	0
COc1ccc(-c2noc(N3CCC(C(=O)NCCCN4CCCCC4)CC3)n2)cc1	-1	4	5	1
Cc1cccc(C)c1-n1nnnc1C1c2ccccc2OCC(=O)N1Cc1ccc(F)cc1 (stereo unspecified)	nt	5	0	nt
O=C(C(=Cc1ccc(O)cc1)c1ccccc1)c1ccccc1	1	11*	1	-4
COC(=O)c1cc(S(=O)(=O)N2CCN(C(C)=O)CC2)cn1C	nt	2	5	nt
COC(=O)[C@]12C[C@H](CC(=O)N3CCSCC3)C(=O)N(Cc3cccc4ccccc34)C1=C[C@H](COCc1ccccc1)O[C@@H]2C	nt	4	-2	nt
Cc1ccc(S(=O)(=O)/N=C2/NC(=O)/C(=C/c3ccccc3)S2)cc1	4.6*	1	-2	-4
Cc1[nH]c2ccccc2c1C(=O)C(=O)N1CCN(c2cccc(Cl)c2)CC1	2	13*	-1	-4
Cc1cccc(Nc2nc(N)c(C#N)c(CC#N)c2C#N)c1	4.6*	-20	-22	-5
CC1=NN(c2ccc(F)cc2)C(=O)C1C(c1cccc(O)c1)c1c(C)[nH]n(-c2ccc(F)cc2)c1=O (stereo unspecified)	-2	18*	12*	-4
O=C(Nc1ccccc1Cl)c1cc(C2CCCN(C(=O)c3ccccc3)C2)on1 (stereo unspecified)	-2	7	11*	-3
CCOC(=O)C1=C(C(=O)OCC)C2N(Cc3ccc(C#N)cc3)c3ccccc3[C@@]23C[C@@H](C(=O)OC)N(S(=O)(=O)c2ccc(OC)cc2)C3=N1 (stereo partly specified)	2	3	5	nt
O=C1CCc2cc(S(=O)(=O)Nc3ccc4c(c3)OCCO4)ccc2N1	nt	0	4	nt
CCCNC(=O)CCn1c(=S)oc2ccccc21	2	2	-4	-3
O=C(c1ccccc1NS(=O)(=O)c1ccc([N+](=O)[O-])cc1[N+](=O)[O-])N1O[C@@H]2C=C[C@H]1C2	7.2*	-23	-37	-4
SMILES	MsrA inhibitor	PLC-gamma1 inh	PLC-beta3 inh	bovine MsrA act
C[C@H](CO)N1C[C@H](C)[C@@H](CN(C)C(=O)Nc2cccc(Oc3ccccn3)c2)OCc2cnnn2CCCC1=O	0	0	0	-2
COc1ccc(F)cc1-c1cc(C(=O)N2CCc3ccccc3C2)[nH]n1	0	11*	11*	2
Cc1ccc(-c2cc(C(F)F)n3ncc(C(=O)N4CCN5CCCC5C4)c3n2)cc1 (stereo unspecified)	1	-286	-316	-9
CCOC(=O)N1CCC(N2Cc3cccc(C(=O)Nc4ccccc4OC)c3C2=O)CC1	2	1	-2	-1
COc1cccc(N(C)C(=O)[C@@H](C2CC2)[C@@H](O)c2ccc3ccccc3c2)c1	nt	0	1	nt
COC(=O)[C@H](Cc1ccccc1)NC(=O)[C@H]1C[C@@]2(N3CCCC3)c3ccccc3N(C(=O)OC(C)(C)C)[C@H]2N1C(=O)OC(C)(C)C	nt	0	0	nt
C[C@@H](Oc1ccccc1)c1nnn(Cc2ccccc2)c1-c1c([C@@H](C)Oc2ccccc2)nnn1Cc1ccccc1	2	16*	3	nt
ClCCn1cnc2c(SCc3ccccc3)ncnc21	0	7	-3	-3
O=C(/C=C/c1c(Cl)cccc1Cl)NCCc1ccccc1	1	4	1	8.0*
COC(=O)C(=CC(=CN(C)C)C=C(C(=O)OC)C(=O)OC)C(=O)OC	4.5*	-3	-10	-5
